{"source": "PubChem BioAssay AID2685", "about": "(National Center for Advancing Translational Sciences (NCATS), 2010)", "note": "Among all 320,000 compounds or so, about 2,100 (0.66%) were called active. Roughly 53% stayed inconclusive and do not appear here. Calls follow the shape of the dose curve; as a rule, active = well fitted inhibition curve with a large enough effect in the signal ratio, with a control signal flat (not every such curve was filed as active); inconclusive = small, poorly fitted or top-dose-only effect, or effect the other way, or a change in a side signal; inactive = flat fitted curve, though single readings scatter; the % refers to the signal ratio. For the sample, actives were picked, then their nearest neighbours and some compounds at random. Potency is read from the fitted curve at half-maximal effect."}
{"assay": "qHTS Assay for Lipid Storage Modulators in Drosophila S3 Cells;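 as to cell number change: cells counted by Cell Tracker Red CMTPX staining in the red channel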; as to lipid storage change, negative = inhibition: % is scaled to controls: 0 for no effect and ±100 for the full control effect", "conditions": "BODIPY lipid droplet fluorescence, 18-24 h, cells fed with added oleic acid; cell number change: measured here: cell count max response; series mostly up to 46.1 µM; lipid storage change, negative = inhibition: at the top concentration", "summary_of_the_method": "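Laser-scanning cytometry quantifies lipid droplet accumulation (500–530 nm total intensity; droplet/cell object ratio) in oleic acid-fed (400 uM added) Drosophila S3 cells treated with a concentration series. 20 uM Triacsin C defined 100% inhibition.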", "units": {"cell number change": "%"}}
{"smiles": "NC(=O)c1ccc(N=Nc2c(O)c3ccccc3[nH]c2=O)cc1", "lipid storage change, negative = inhibition": "5.32% (inactive)", "cell number change": 9.46}
{"smiles": "Cc1cc(C)n(-c2ccc(Cl)c(C(=O)Nc3ccc(OC(F)(F)F)cc3)n2)n1", "lipid storage change, negative = inhibition": "19.9% (inactive)", "cell number change": 14.5}
{"smiles": "CC(C)Cc1nnc(NC(=O)C2CCN(C(=O)c3ccc(F)cc3)CC2)s1", "outcome": "inactive"}
{"smiles": "COc1c(Cl)cnn(-c2ccccc2)c1=O", "lipid storage change, negative = inhibition": "5.58% (inactive)", "cell number change": -2.85}
{"smiles": "Cc1cc(NC(=O)CCC(=O)N(CC(=O)NCC2CCCO2)c2ccc(C)c(C)c2)no1", "note": "(stereo not given)", "Potency": "1.03 µM (active)", "cell number change": -10}
{"smiles": "C#CCOc1ccc(C2C3=C(CC(C)(C)CC3=O)N(CC(=O)O)C3=C2C(=O)CC(C)(C)C3)cc1OC", "Potency": "10.3 µM (active)", "cell number change": -7.42}
{"smiles": "O=C(N/N=C/c1ccc([N+](=O)[O-])cc1)c1ccc2nc[nH]c2c1", "lipid storage change, negative = inhibition": "6.51% (inactive)", "cell number change": -15.6}
{"smiles": "Cc1cc(NS(=O)(=O)c2c(C)[nH]c(=O)[nH]c2=O)ccc1Br", "lipid storage change, negative = inhibition": "7.03% (inactive)"}
{"smiles": "CCOc1ccccc1C(=O)NC(CO)C(=O)O", "note": "(stereo not given)", "Potency": "20.6 µM (active)", "cell number change": -20.4}
{"smiles": "O=C(COC(=O)CCc1c[nH]c2ccccc12)Nc1cc([N+](=O)[O-])ccc1Cl", "lipid storage change, negative = inhibition": "9.58% (inactive)", "cell number change": 17.2}
{"smiles": "O=C(NCc1cccs1)NC1CCCCC1", "lipid storage change, negative = inhibition": "-1.33% (inactive)", "cell number change": 3.84}
{"smiles": "O=C(Nc1ccc(S(=O)(=O)N2CCOCC2)cc1)c1ccco1", "outcome": "inactive"}
{"smiles": "Cn1nccc1C(=O)NC1CC(C)(C)Cc2c1cnn2-c1ccc(F)cc1", "note": "(stereo not given)", "lipid storage change, negative = inhibition": "9.92% (inactive)"}
{"smiles": "Cc1c(Br)cc(C(=O)NC2CCCCC2)c(C)c1C", "outcome": "inactive", "cell number change": -1.86}
{"smiles": "CC12CN3CC(C)(CN(C1)C3c1ccc(Cl)cc1)C2", "note": "(stereo not given)", "lipid storage change, negative = inhibition": "-3.46% (inactive)", "cell number change": -7.54}
{"smiles": "O=C(Nc1ccc(F)cc1)c1cc(Cl)sc1Cl", "lipid storage change, negative = inhibition": "5.17% (inactive)", "cell number change": -1.56}
{"smiles": "NS(=O)(=O)c1ccc(NC(=S)NC(=O)c2cccs2)cc1", "lipid storage change, negative = inhibition": "-5.53% (inactive)", "cell number change": -5.36}
{"smiles": "O=C(Nc1cccc2ncccc12)c1cccnc1", "lipid storage change, negative = inhibition": "42.3% (inactive)", "cell number change": 4.51}
{"smiles": "CCC(Sc1nc2ccc(C)cc2[nH]1)C(=O)O", "note": "(stereo not given)", "Potency": "14.6 µM (active)", "cell number change": 14.5}
{"smiles": "CC(C)C(OC(=O)c1ccco1)C(=O)NC1CCCCC1", "note": "(stereo not given)", "lipid storage change, negative = inhibition": "4.26% (inactive)", "cell number change": 10.7}
{"smiles": "CC(C)(C)NC(=O)NC(=O)CN1CCCc2ccccc21", "lipid storage change, negative = inhibition": "-1.35% (inactive)", "cell number change": -16.4}
{"smiles": "COc1ccc(NC(=O)N2CCN(c3nc4ccccc4n3C(C)C)CC2)cc1", "Potency": "14.6 µM (active)", "cell number change": -28.6}
{"smiles": "CCCCN(CC)C(=O)c1n[nH]c(=O)c2ccccc12", "Potency": "29.1 µM (active)", "cell number change": -6.59}
{"smiles": "COc1cc(C(C[N+](=O)[O-])c2c(C)cc3ccccn23)ccc1O", "note": "(stereo not given)", "Potency": "0.651 µM (active)", "cell number change": 15.3}
{"smiles": "COc1ccc(NC2CCCN(C(=O)c3ccncc3)C2)cc1", "note": "(stereo not given)", "outcome": "inactive", "cell number change": -9.17}
{"smiles": "CC(C)(C)c1ccc(-n2ncc3c2CCCC3NC(=O)CCCn2cncn2)cc1", "note": "(stereo not given)", "lipid storage change, negative = inhibition": "8.93% (inactive)", "cell number change": 14.9}
{"smiles": "CC1(C)C2CCC1(CS(=O)(=O)Nc1ccccc1)C(=O)C2", "note": "(stereo not given)", "lipid storage change, negative = inhibition": "-21.6% (inactive)", "cell number change": -22.6}
{"smiles": "CCCCCCCCCCCCS[C@H]1CS(=O)(=O)C[C@@H]1O", "outcome": "inactive", "cell number change": -8.76}
{"smiles": "CCc1nn(CCCC(=O)N2CCN(c3cccc(C)c3C)CC2)c(=O)c2cc3occc3n12", "outcome": "inactive"}
{"smiles": "N#CCN1CCC/C1=C\\[N+](=O)[O-]", "lipid storage change, negative = inhibition": "4.55% (inactive)", "cell number change": 11.9}
{"smiles": "C=CCn1c(SCC(=O)NC(=O)c2cccc([N+](=O)[O-])c2)nnc1-c1ccccc1F", "lipid storage change, negative = inhibition": "-0.693% (inactive)", "cell number change": -9.47}
{"smiles": "CN(C(=O)c1ccc(S(=O)(=O)N2CCCC2)cc1)C1CCCCC1", "lipid storage change, negative = inhibition": "0.283% (inactive)", "cell number change": -9.06}
{"smiles": "O=S(=O)(Nc1nnc(C2CCCCC2)s1)c1ccc(F)cc1", "lipid storage change, negative = inhibition": "-48.6% (inactive)", "cell number change": -12.8}
{"smiles": "Cn1cc(CCC(=O)N2CCCC(CCC(=O)NCc3ccccc3F)C2)cn1", "note": "(stereo not given)", "lipid storage change, negative = inhibition": "6.07% (inactive)", "cell number change": 3.88}
{"smiles": "C/C(=N\\NC(=O)c1cccs1)c1cccnc1", "lipid storage change, negative = inhibition": "-0.0778% (inactive)", "cell number change": 20.6}
{"smiles": "O=C(NCC(=O)N(CCN1CCOCC1)C(C(=O)NC1CCCC1)c1ccccc1)c1cccs1", "note": "(stereo not given)", "lipid storage change, negative = inhibition": "8.9% (inactive)", "cell number change": -0.374}
{"smiles": "Cc1nc2ccccn2c1C(=O)NNC(=O)Nc1ccccc1", "lipid storage change, negative = inhibition": "-3.05% (inactive)"}
{"smiles": "COC(=O)C1=C(C)N=C2SC(C#N)=C(N)N2C1c1cccc(OC)c1", "note": "(stereo not given)", "outcome": "inactive", "cell number change": -6.05}
{"smiles": "COC(=O)c1cc(C)sc1NC(=O)CC1Nc2ccccc2NC1=O", "note": "(stereo not given)", "Potency": "16.4 µM (active)", "cell number change": -20.6}
{"smiles": "COc1ccc(NC(=O)CC(NCCc2ccccc2)C(=O)O)c(OC)c1", "note": "(stereo not given)", "lipid storage change, negative = inhibition": "-5.38% (inactive)", "cell number change": 2.02}
{"smiles": "O=C(C1=C(O)C(=O)N(Cc2ccco2)C1c1cccc(Cl)c1)c1ccco1", "note": "(stereo not given)", "lipid storage change, negative = inhibition": "-28% (inactive)", "cell number change": 15}
{"smiles": "O=C(O)COc1ccc(/C=N/NC(=O)C(O)(c2ccccc2)c2ccccc2)cc1", "lipid storage change, negative = inhibition": "8.46% (inactive)", "cell number change": 7.99}
{"smiles": "COc1cc(-c2cc(-c3ccc(N)cc3)[nH]c(=O)c2C#N)cc(OC)c1OC", "outcome": "inactive", "cell number change": 28}
{"smiles": "COC(=O)NNC(=O)c1ccccc1OC", "outcome": "inactive", "cell number change": -18.2}
{"smiles": "Cc1ccc(S(=O)(=O)CCC(=O)Nc2nc(-c3cccnc3)cs2)cc1", "Potency": "13 µM (active)", "cell number change": -24.9}
{"smiles": "O=C(CSc1nc(-c2ccc(F)cc2)cs1)NCCN1C(=O)CSC1=O", "lipid storage change, negative = inhibition": "-7.68% (inactive)"}
